Reference: the supplement of paper PMC13380429
Values without a mark were called inactive.

Test system: Vero E6 infected with SARS-CoV-2
Assay: inhibition of SARS-CoV-2 cytopathic effect; higher = more antiviral protection, active = above 15
Details: 48 h

With `N#CCCCSC(=N)N` [kevetrin] the “inhibition of SARS-CoV-2 cytopathic effect” value (shortened to “inhibition”) (1 nM) was -0.54%, the “inhibition” value (8.33 nM) was -2.73% and the “inhibition” value (100 nM) was -3.7%. The “inhibition” value (833.33 nM) was -3.14% and the “inhibition” value (10000 nM) was -0.14%.

For `Cc1cc(C(N)=O)ccc1-n1c(CCC(=O)O)ccc1-c1ccc(-n2ccnc2)cc1`, the “inhibition” value (1 nM) was -3.46%, the “inhibition” value (8.33 nM) was 2.86% and the “inhibition” value (100 nM) was 2.45%. The “inhibition” value (833.33 nM) was -1.56% and the “inhibition” value (10000 nM) was -2.98%.

`C/C(=N\NC(=O)C(NC(=O)c1ccccc1)c1n[nH]c(=O)c2ccccc12)c1cccc(Br)c1` (stereo not given) was tested, and the “inhibition” value (1 nM) was -0.71%, the “inhibition” value (8.33 nM) was 2.21% and the “inhibition” value (100 nM) was 0.8%. The “inhibition” value (833.33 nM) was 3.15% and the “inhibition” value (10000 nM) was 4.46%.

In the case of `Oc1ccc2c(c1)CC[C@H](c1ccccc1)[C@@H]2c1ccc(OCCN2CCCC2)cc1` [lasofoxifene], the “inhibition” value (1 nM) is reported as -1.63%, the “inhibition” value (8.33 nM) is reported as 4.35% and the “inhibition” value (100 nM) is reported as 0.8%. For the same compound, the “inhibition” value (833.33 nM) was -0.28% and the “inhibition” value (10000 nM) was 49.6% (active).

`Fc1ccc(-c2c3cccc(C(F)(F)F)c3nn2Cc2ccc(F)cc2Cl)cc1` was tested, and the “inhibition” value (1 nM) was -0.96%, the “inhibition” value (8.33 nM) was -3.42% and the “inhibition” value (100 nM) was 2.69%. For the same compound, the “inhibition” value (833.33 nM) was -1.23% and the “inhibition” value (10000 nM) was 2.25%.

With `Cc1c2oc3c(C)ccc(C(=O)N[C@@H]4C(=O)N[C@H](C(C)C)C(=O)N5CCC[C@H]5C(=O)N(C)CC(=O)N(C)[C@@H](C(C)C)C(=O)O[C@@H]4C)c3nc-2c(C(=O)N[C@@H]2C(=O)N[C@H](C(C)C)C(=O)N3CCC[C@H]3C(=O)N(C)CC(=O)N(C)[C@@H](C(C)C)C(=O)O[C@@H]2C)c(N)c1=O` [dactinomycin] the “inhibition” value (1 nM) was -0.42%, the “inhibition” value (8.33 nM) was 3.96% and the “inhibition” value (100 nM) was -3.53%. The “inhibition” value (833.33 nM) was -8.77% and the “inhibition” value (10000 nM) was -14.8%.
